The results in this text go back to PubChem BioAssay (Tox21).

Several values for one entry are separate records, joined by “and”; a condition that tells them apart may be missing. Equal values may be shown once. Inconclusive results are not listed. A call without a number means that no potency is given here. Some structures have more than one record in an assay (separate samples or runs), and their calls can disagree. Activity calls are given as the source filed them. Calls come from the whole dose curve; as a rule, active = well fitted inhibition curve with a large enough effect in the repeat runs; inconclusive = weak or mixed curves; inactive = no such curve, though single readings can be large or run the other way.
Potency is the fitted concentration of half-maximal effect.

In the experiment the target is Cytochrome P450 2D6 (Homo sapiens) (UniProt P10635). Description: Cytochrome P450 Family 2 Subfamily D Member 6 (CYP2D6) small molecule antagonists: luciferase reporter qHTS assay (AID 1671196). Note: nearly all actives have a fitted effect of over 50% in size. To be noted: P450-Glo CYP2D6 enzyme assay, luciferin luminescence, 1 h; series mostly up to 115 µM. From the text: U.S. Tox21 Program National Center for Advancing Translational Sciences [NCATS] U.S. Environmental Protection Agency [EPA] National Institutes of Environmental Health Sciences [NIEHS] National Toxicology Program [NTP] U.S. Food and Drug Administration [FDA] Tox21 Assay Overview: Cytochrome P450 (CYP) enzymes are membrane-bound hemeproteins that play a key role in metabolism of drugs and xenobiotics. Evaluation of the effect of chemicals on CYP isozymes is useful to minimize the adverse drug reactions and toxicities in drug development process. Tox21 chemicals were tested for their effect on CYP enzyme activities by using P450-Glo (TM) screening systems (Promega Corporation, Madison, WI). These systems provide a luminescent method containing proluciferin substrates and are converted to luciferin products by CYP isozymes. The luciferin products formed are detected with a luciferin detection reagent, and the amount of light produced is proportional to CYP activity. P450-Glo (TM) CYP2D6 screening system (Catalog. No. V9890) was used to detect the compounds that interfere in CYP2D6 activity.
Cytochrome P450 2D6 (Homo sapiens), sequence (P10635 whole entry, looked up): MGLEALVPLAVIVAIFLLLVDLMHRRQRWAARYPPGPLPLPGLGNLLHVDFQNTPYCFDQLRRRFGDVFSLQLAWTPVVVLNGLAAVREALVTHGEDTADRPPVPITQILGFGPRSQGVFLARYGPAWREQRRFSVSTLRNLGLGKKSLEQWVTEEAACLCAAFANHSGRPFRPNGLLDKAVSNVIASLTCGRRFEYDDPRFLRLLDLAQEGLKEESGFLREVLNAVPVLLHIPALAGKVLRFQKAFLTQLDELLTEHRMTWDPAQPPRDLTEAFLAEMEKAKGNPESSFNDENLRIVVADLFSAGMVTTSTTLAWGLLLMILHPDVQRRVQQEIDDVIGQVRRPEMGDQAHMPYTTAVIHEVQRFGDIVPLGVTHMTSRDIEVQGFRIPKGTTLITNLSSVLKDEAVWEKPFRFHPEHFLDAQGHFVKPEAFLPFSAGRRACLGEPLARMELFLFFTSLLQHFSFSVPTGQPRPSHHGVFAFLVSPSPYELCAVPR
Tox21 Assay Protocol Summary: Two ul of enzyme-substrate mix was dispensed into medium binding white/solid 1536-well plates (Greiner Bio-One North America Inc., Monroe, NC) using a BioRaptr Flying Reagent Dispenser (FRD, Beckman Coulter, Brea, CA). […] The assay plates were incubated at room temperature for 10 min. Then 2 ul of NADPH regeneration solution was added to each well of the assay plates using an FRD and incubated at room temperature for 1 h. The reaction was stopped by adding 4 ul of detection reagent using an FRD and after 20 min incubation at room temperature the luminescence signal was measured using a ViewLux plate reader (Perkin Elmer, Shelton, CT). Data were expressed as relative luminescence units.
(In general: Reporter assays use an easily measured gene product as a stand-in for the process of interest.)
On to `CC(=O)c1ccc(S(=O)(=O)NC(=O)NC2CCCCC2)cc1`, for which the Potency is 31.6 µM (active) and inactive.
In the case of `COCC(C)N` (stereo not given), the Potency result is “inactive”.
As for `CCCCOC(=O)CCCCCCCCC(=O)OCCCC`, the entry is “inactive”; as for `Cc1c(N(C)C)c(=O)n(-c2ccccc2)n1C`, “inactive”; as for `O=[N+]([O-])c1ccc(O)cc1`, “inactive”.
In the case of `CN(C)C=O`, the Potency entry is “inactive”.
As for `Cc1cccc2ccccc12`, the entry is “inactive”.
As for `C[C@]12C[C@H](O)[C@H]3[C@@H](CCC4=CC(=O)CC[C@@]43C)[C@@H]1CC[C@@H]2C(=O)CO`, the entry is “inactive”; as for `CC(=O)/C=C/C1=C(C)CCCC1(C)C`, “inactive”; as for `CC(C)(C)CC(C)(C)c1ccc(O)c(-n2nc3ccccc3n2)c1`, 40.5 µM (active) and inactive.
The value for `OCCCc1ccccc1` was “inactive”; that for `CCn1cc(C(=O)O)c(=O)c2ccc(C)nc21` was “inactive”.
Regarding `CN/C(=C\[N+](=O)[O-])NCCSCc1ccc(CN(C)C)o1`, the Potency entry is “inactive”.
`CCOCCO`: the Potency result was “inactive”.
As for `COC1=CC(=O)C[C@@H](C)[C@]12Oc1c(Cl)c(OC)cc(OC)c1C2=O`, the entry is “inactive”; as for `C/C=C/c1ccc(O)c(OC)c1`, “inactive”.
As for `C=C(C)OC(C)=O`, the figure is 13 µM (active) and inactive.
As for `COC(=O)c1ccc(C=O)cc1`, the entry is “inactive”.
On to `CC(C)CC(C)CC(O)CC(C)C` (stereo not given), for which the Potency result is “inactive”.
As for `COCCOCCOC`, the entry is “inactive”; as for `CC1(C)O[C@@H]2[C@@H](CO[C@@]3(COS(N)(=O)=O)OC(C)(C)O[C@@H]23)O1`, “inactive”.
The value for `N[C@@H](Cc1c[nH]c2ccc(O)cc12)C(=O)O` was 34.6 µM (active).
In the case of `CC(C)Cc1ccc(C(C)C(=O)O)cc1` (stereo not given), the Potency entry was “inactive”.
The value for `O=C(O)CCCCC1CCSS1` (stereo not given) was “inactive”.
As to `NC(=O)c1ccc([N+](=O)[O-])cc1Cl`, the Potency entry is “inactive”.
On to `CC1=C(/C=C/C(C)=C/C=C/C(C)=C/C(=O)O)C(C)(C)CCC1`, for which the Potency entry is “inactive”.
Take `CN(C)Cc1cc(CN(C)C)c(O)c(CN(C)C)c1`: the Potency is 79.6 µM (active) and inactive.
The value for `O=C(O)CN(CC(=O)O)CC(=O)O` was “inactive”; that for `Cc1ccc(O)c(-n2nc3ccccc3n2)c1` was 31.5 µM (active) and 35.6 µM (active) and 30.9 µM (active).
The value for `CCCCCCCCCCCCCCCCCC(=O)OCC(O)CO` (stereo not given) was “inactive”; that for `C#C[C@]1(O)CC[C@H]2[C@@H]3CCC4=CC(=O)CC[C@@H]4[C@H]3CC[C@@]21CC` was “inactive”; that for `OC[C@@H](O)[C@@H](O)[C@H](O)[C@H](O)CO` was “inactive”.
As for `O=C(OCc1ccccc1)c1ccccc1`, the entry is “inactive”; as for `COc1cc(O)c(C(=O)c2ccccc2)cc1S(=O)(=O)O`, “inactive”.
Consider `Cc1cccc(C)c1O`, for which the Potency entry was “inactive”.
As for `c1ccc2[nH]c(-c3cscn3)nc2c1`, the figure is 39.9 µM (active) and 38.9 µM (active).
The value for `COC(=O)C1CCC(C(=O)OC)CC1` (stereo not given) was “inactive”.
The value for `NC(=O)OCC(COC(N)=O)c1ccccc1` was “inactive”.
As to `CC(C)(C)NCC(O)c1ccc(O)c(CO)c1` (stereo not given), the Potency entry is “inactive”.
As for `COc1ccc(O)cc1`, the figure is 27.2 µM (active) and inactive.
